This passage reports inhibition results from ChEMBL document CHEMBL3433997, “St. Jude Leishmania screening dataset” (2016).

The target of this test is Hexose transporter 1 (Plasmodium falciparum) (UniProt O97467). Put plainly: ST_JUDE_LEISH: Cytotoxicity at 2uM final concentration against transgenic Leishmania Mexicana promastigotes LmPfHT that are glucose transport deficient and complemented with the Plasmodium falciparum hexose transporter. Activity is measured by DNA content using SYBR green in vitro. It counts as functional.
On to `COc1ccc(-c2ccc(NC(=O)c3cccc(C#N)c3)cc2)cc1CN1CCCC(C(N)=O)C1` (configuration not stated), for which the inhibition came to 2.51%. The value for `COc1ccc(N(C)Cc2cnc3nc(N)nc(N)c3n2)cc1` was 1.84%. Turning to `O=C(Nc1ccc(-c2nc3ccccc3[nH]2)cc1)C1CCN(Cc2ccccc2)CC1`, the inhibition came to 23.4%. With `Cc1nc(-c2ccc(C(F)(F)F)cn2)sc1C(=O)N1CCc2cc3nccc(N4CCN5CCC[C@H]5C4)c3cc21` the figure was 5.35%; with `CCN(CC)CCN(Cc1ccc(-c2ccc(C(F)(F)F)cc2)cc1)C(=O)Cn1nc(-c2ccc(C(F)(F)F)cc2)ccc1=O`, 2.04%; with `Cc1n[nH]c2cc(Nc3ccnc(Nc4ccc(CN5CCOCC5)cc4)n3)ccc12`, 9.89%. The value for `Cc1cccc2nc(-c3ccc(-c4ccc(CNCC(C)C)cc4)cc3)[nH]c12` was 13.6%; that for `Cn1cncc1-c1ccc2c(-c3ccsc3)cnc(N)c2c1` was 6.85%. With `O=C(Nc1cccc(-c2cccc(-c3nc4ccccc4[nH]3)c2)c1)c1csnn1` the figure was 5.92%; with `O=C(N[C@H]1CCN(CCc2ccc(O[C@H]3CCNC3)c(F)c2)C1)c1ccc(Cl)c(Cl)c1`, 9.6%.

In the case of `Nc1ncc(Cc2ccc3c(ccc4ccccc43)c2)c(N)n1`, the inhibition was 12.7%. Take `O=c1cc(NCC2(CNCc3cn(Cc4ccccc4)c4ccccc34)CCCCC2)[nH]c2ccccc12`: the inhibition worked out at 5.38%. With `Cc1cc(NC(=O)[C@H](CC2CCCCC2)Nc2ccc(C#N)c3ccccc23)ccc1F` the figure was 7.28%; with `Fc1cccc(COc2ccc(Nc3ncnc4sc(C#C[C@H]5CC[C@H](CN6CCOCC6)N5)cc34)cc2Cl)c1`, -0.26%. The value for `CC(C)CC(C)NC(=O)C1Cc2c([nH]c3cc(Cl)ccc23)C2(CCN(CCc3ccccc3)CC2)N1` (configuration not stated) was 7.27%.

Consider `COc1ccc2nccc([C@@H](O)CN3CCC(NC(=O)/C=C/c4cc(F)cc(Br)c4)CC3)c2c1`, for which the inhibition is 4.62%. With `CCN(CC)CCNC(=O)c1ccc(NC(=O)c2cc(-c3ccncc3)nc3ccccc23)cc1` the figure was -0.76%; with `Fc1ccc2[nH]c(-c3ccc(-c4ccc(CN5CCC(CCN6CCCCC6)CC5)cc4)cc3)nc2c1`, 9.43%. Consider `CCOC(=O)c1c(SCc2cccc(F)c2F)[nH]c2ccccc2c1=O`, for which the inhibition is -0.99%.

For the compound `CCCCOC(=O)[C@H](CCC)NC(=O)c1ccc(NS(=O)(=O)c2ccc3nc(N)[nH]c(=O)c3c2)cc1`, the inhibition was -1.82%.

Turning to `CCCNC(=O)C1CCN(C(c2ccccc2)c2ccc(Cl)c(Cl)c2)CC1` (configuration not stated), the inhibition is 5.75%. The value for `CC(C)CCNCC(O)Cn1c2ccc(Cl)cc2c2cc(Cl)ccc21` (configuration not stated) was 0.29%; that for `Cc1cc(N(C)C2CCN(C)C2)nc(Nc2ccc(Cl)cc2)n1` (configuration not stated) was 8.61%; that for `CN1CCC(N2CCN(CCOc3cc(NC(=O)/C=C/c4ccccc4Cl)ccc3Br)CC2)CC1` was 2.87%. As for `CCCCCCCN1CCC(CCNc2ccnc3ccc(OC)cc23)CC1`, the inhibition was determined as 2.47%. The value for `COc1ccc(CCN(Cc2cccs2)C(=O)c2cc3sccc3n2C)cc1OC` was 0.45%; that for `CN1CCC(N(Cc2ccc(-c3ccc(C(F)(F)F)cc3)cc2)C(=O)Cn2c(SCc3cccc(F)c3F)cc(=O)c3c2CCC3)CC1` was 0.12%.
